An excerpt weighted towards active compounds, which were near 7.3% of everything screened.
Luc counter: blocks Kinase-Glo luciferase, a counter-screen artifact; actives 0.28% (n = 200,000); Potency, µM (titrated, usually from 38.3 µM), without a hit: top-dose activity change, negative = inhibition, actives largely listed as inhibitors; Q27757; AID 1379; Kinase-Glo luciferase, ATP luminescence, 8 min; further: on the % scale 0 is the no-effect control and ±100 the full control effect; nearly all actives have a fitted effect of over 60% in size
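Kinase-Glo luciferase light output from ATP and luciferin was measured with 10 uM ATP, within the enzyme's linear range. Buffer: 50 mM imidazole pH 7.2, 50 mM KCl, 7 mM MgCl2, 0.01% Tween 20, 0.05% BSA; luminescence read after 8 min at ambient temperature.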
SMN2 splice up: enhancers of SMN2 splice variant expression; actives 2.8% (n = 210,000); Potency, µM (series often up to 46.1 µM), for the others: top-dose activity change, positive = activation, hits mostly activators; HEK293 SMN2-luciferase splicing reporter, luminescence, 30-36 h; further: % of control where 0% means no effect; nearly all actives have a fitted effect of over 55% in size
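qHTS luciferase splicing reporter: luminescence rises when SMN2 exon 7 is included in transfected HEK293 cells. Compound exposure lasted 30-36 h at 37C, with 4.5 mM final sodium butyrate as control, followed by a ONE-Glo read.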
FLuc counter: counter-screen for miR-21 project: firefly luciferase inhibitors or activators; purified FLuc, Km substrates, luminescence inhibition; P08659; AID 588342; actives 6.9% (n = 360,000); Potency, µM (doses to about 57.5 µM), inactives show at the highest dose activity change, negative = inhibition, actives largely listed as inhibitors;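 further: plate controls were vehicle for no effect and reference inhibitor for full effect; nearly all actives have a fitted effect of over 55% in size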
Target sequence (P08659 whole entry, looked up): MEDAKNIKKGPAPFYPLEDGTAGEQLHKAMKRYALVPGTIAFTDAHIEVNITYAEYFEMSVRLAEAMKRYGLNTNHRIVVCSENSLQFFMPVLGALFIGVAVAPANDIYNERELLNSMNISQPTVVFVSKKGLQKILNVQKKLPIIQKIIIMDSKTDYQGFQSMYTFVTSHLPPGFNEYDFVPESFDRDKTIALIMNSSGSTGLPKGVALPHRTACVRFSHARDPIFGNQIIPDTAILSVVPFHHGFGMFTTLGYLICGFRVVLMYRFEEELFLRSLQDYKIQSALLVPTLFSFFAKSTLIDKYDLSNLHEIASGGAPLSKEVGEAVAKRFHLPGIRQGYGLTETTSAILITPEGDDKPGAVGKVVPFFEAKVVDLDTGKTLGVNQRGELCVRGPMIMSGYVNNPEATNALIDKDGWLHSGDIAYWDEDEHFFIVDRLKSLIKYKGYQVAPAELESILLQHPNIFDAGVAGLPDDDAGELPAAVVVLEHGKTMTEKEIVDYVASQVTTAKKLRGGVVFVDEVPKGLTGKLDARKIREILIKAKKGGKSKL
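Purified P. pyralis luciferase, 10 nM final, with Km-level 10 uM D-luciferin and 10 uM ATP in 50 mM Tris acetate pH 7.5, 10 mM Mg acetate, 0.01% Tween-20, 0.05% BSA; 6-point qHTS titration about 60 µM downward; luminescence read.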
Rab9 promoter act: activators of Rab9 promoter | Huh7 Rab9 promoter-luciferase reporter, luminescence, 24 h | Potency, µM (titrated, usually from 9.22 µM), for inactives: top-dose activation, negative = inhibition, usual class: activators | actives 2.8% (n = 320,000); further: % of control where 0% means no effect; nearly all actives have a fitted effect of over 60% in size
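Measured in stably transfected Huh7 cells bearing a Rab9 promoter–luciferase construct: 24 h compound treatment at 37 °C, followed by luminescence detection.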
NPC1 prom act: activates the NPC1 promoter; Huh7 NPC1 promoter luciferase reporter, 24 h; Potency, µM (series often up to 9.22 µM), for the others: at the top dose activation, actives largely listed as activators; actives 2.4% (n = 320,000); further: % of control where 0% means no effect; nearly all actives have a fitted effect of over 60% in size
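Readout is luciferase luminescence, reflecting NPC1 promoter activation in stably transfected Huh7 cells after 24 h compound exposure at 37 °C in reduced-serum medium with 10% FBS.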
* = called active by the depositor; [ ] = remark or other dose. The call rests on the fitted dose curve; in most records, active means well fitted curve in the direction sought with a large enough effect; inconclusive means small, poorly fitted or top-dose-only effect, or another doubt; inactive means no such curve, though single readings can be large; an effect the other way counts as inactive or inconclusive. Potency means the concentration at half of the fitted maximal effect.

What do the screens show for `COC(=O)c1ccc(C23CC2(C(NP(=O)(c2ccccc2)c2ccccc2)c2ccccc2)C3)cc1` (stereo not given)?
Luc counter: -8%; SMN2 splice up: 3%

What do the screens show for `O=C(COC(=O)c1cc(-c2ccccc2)nc2c(Cl)cccc12)c1ccc(F)cc1`?
SMN2 splice up: -16%; FLuc counter: -2%

What do the screens show for `CCN(C(=O)COC(=O)c1cc(-c2ccc(C)o2)nc2ccccc12)C1CCS(=O)(=O)C1` (stereo not given)?
Luc counter: -9%; SMN2 splice up: 0%; FLuc counter: 19µM*; Rab9 promoter act: 13%; NPC1 prom act: 2%

What do the screens show for `COc1ccc(-c2ccc(SCC(=O)c3ccccc3)nn2)cc1OC`?
Luc counter: 1%; SMN2 splice up: -1%; FLuc counter: 24µM*; Rab9 promoter act: 1%; NPC1 prom act: -1%

Results for O=C(Nc1ccc2c(c1)OCO2)c1cnc2n(c1=O)CCS2 ?
Luc counter: -12%; SMN2 splice up: 13µM*; FLuc counter: inconclusive; Rab9 promoter act: 3.2µM*; NPC1 prom act: inconclusive

How did COc1ccc(OC)c(/C=N/NC(=O)c2ccc3nc[nH]c3c2)c1 do in these assays?
FLuc counter: inconclusive; Rab9 promoter act: 0%; NPC1 prom act: 3%

Results for CCc1nnc(NS(=O)(=O)c2ccc(NS(=O)(=O)c3ccc(NC(C)=O)cc3)cc2)s1 ?
Luc counter: 15%; SMN2 splice up: -8%; FLuc counter: 1%; Rab9 promoter act: -2%; NPC1 prom act: -4%

What do the screens show for `COc1ccc(N=C2SCC(=O)N2Cc2ccccc2)cc1`?
Luc counter: -1%; SMN2 splice up: -13%; FLuc counter: -10%; Rab9 promoter act: -1%; NPC1 prom act: -2%

What do the screens show for `Nc1ccc(F)cc1F`?
SMN2 splice up: -2%

How did CC(C)Oc1ccc(CCC(=O)NNC(=O)c2ccccc2C(=O)O)cc1 do in these assays?
FLuc counter: -8%; Rab9 promoter act: -2%; NPC1 prom act: 6%

Results for Cc1cccc(NC(=O)C(=O)NCCCc2ccccc2)c1 ?
Luc counter: -2%; SMN2 splice up: 10µM*; FLuc counter: inconclusive; Rab9 promoter act: inconclusive; NPC1 prom act: inconclusive

How did C=CC(C1=CC(=O)C(OC)=C(OC)C1=O)c1ccccc1 (stereo not given) do in these assays?
Luc counter: -6%; SMN2 splice up: 1%

Results for CCc1ccc(S(=O)(=O)c2nnn3c2nc(N(C)Cc2ccccc2)c2cc(Cl)ccc23)cc1 ?
SMN2 splice up: 4%; FLuc counter: -1%

What do the screens show for `Cc1ccc(-n2c(=O)c3sc4ccccc4c3n(C)c2=O)cc1F`?
SMN2 splice up: -6%; FLuc counter: -1%

Results for COc1ccc(/C=C2\SC(=O)N(CC(=O)N(C)C3CCS(=O)(=O)C3)C2=O)cc1 (stereo not given) ?
FLuc counter: inconclusive; Rab9 promoter act: 13%; NPC1 prom act: 12%

How did COc1ccc(-c2nc3cc(NC(=O)COc4ccc(C)c(C)c4)ccc3o2)cc1 do in these assays?
FLuc counter: 6%

How did CCOC(=O)NNc1nncc2ccccc12 do in these assays?
Luc counter: -8%; SMN2 splice up: 11%; FLuc counter: -8%; Rab9 promoter act: 2%; NPC1 prom act: 0%

How did O=C(NC(Cc1ccccc1)c1nc2ccccc2[nH]1)c1cccc([N+](=O)[O-])c1 (stereo not given) do in these assays?
FLuc counter: -18%; Rab9 promoter act: -3%; NPC1 prom act: 10%

How did CCc1ccc(-n2c(=O)c3c4c(sc3n(CC(=O)c3ccc(F)cc3)c2=O)CCC4)cc1 do in these assays?
SMN2 splice up: -2%; FLuc counter: -6%

Results for CCc1nnc(SCc2nc(-c3ccc(OC)cc3)oc2C)c2cc3sccc3n12 ?
FLuc counter: -11%

How did COc1ccc(C(=O)COC(=O)c2ccccn2)cc1OC do in these assays?
FLuc counter: -10%; Rab9 promoter act: -2%; NPC1 prom act: -2%

Results for CCC(=O)Oc1ccc(C(=O)Nc2cccc(C(=O)NC(C)(C)C)c2)cc1 ?
Luc counter: -5%; SMN2 splice up: 17%; FLuc counter: 11µM*; Rab9 promoter act: 0%; NPC1 prom act: -1%

Results for Cc1ccc(Cn2nc(C)c(NC(=O)c3nn(C)cc3Cl)c2C)cc1 ?
Luc counter: 0%; SMN2 splice up: -9%; FLuc counter: -6%; Rab9 promoter act: -2%; NPC1 prom act: -5%

How did COCCNC(=O)c1cc2c(s1)-c1ccc(Cl)cc1SC2 do in these assays?
FLuc counter: 6µM*; Rab9 promoter act: 2.2µM*; NPC1 prom act: 2.5µM*

What do the screens show for `CCOc1ccccc1NC(=O)c1c(NC(=O)C(C)Oc2ccc(Cl)cc2)sc2c1CCCCC2` (stereo not given)?
SMN2 splice up: 10%; FLuc counter: 3%

How did CC(C)c1c(C(=O)N/N=C/c2ccc(Cl)cc2Cl)nnn1-c1nonc1N do in these assays?
FLuc counter: 6µM*; Rab9 promoter act: 0%; NPC1 prom act: 3%

Results for N/C(=N\OC(=O)c1ccccc1Br)c1ccc([N+](=O)[O-])cc1 ?
FLuc counter: 5.4µM*; Rab9 promoter act: 3.5µM*; NPC1 prom act: 4µM*

How did COc1ccc(NC(=O)CSc2nnc(NC(=O)c3ccco3)s2)cc1 do in these assays?
Luc counter: -4%; SMN2 splice up: inconclusive; FLuc counter: 15µM*; Rab9 promoter act: 16%; NPC1 prom act: 14%

What do the screens show for `COc1cccc(NC(=O)Cn2nc(-c3ccncc3)ccc2=O)c1`?
FLuc counter: -9%

How did O=C(Nc1sc2c(c1C(=O)NCc1ccco1)CCCC2)c1cc(=O)c2cc(Cl)ccc2o1 do in these assays?
SMN2 splice up: 6%; FLuc counter: -8%

How did Nc1nc(NC(=O)c2ccccc2)nn1-c1ccccc1 do in these assays?
Luc counter: 0%; SMN2 splice up: inconclusive; FLuc counter: inconclusive; Rab9 promoter act: 28%; NPC1 prom act: 23%

How did COc1ccccc1C(=O)Nc1nc2cc3c(cc2s1)OCO3 do in these assays?
FLuc counter: 0.54µM*; Rab9 promoter act: 1.6µM*; NPC1 prom act: 1.8µM*

Results for O=C(O)c1cccc(COc2ccc3c(c2)CCC3)c1 ?
FLuc counter: 0.067µM*; Rab9 promoter act: 3.2µM*; NPC1 prom act: 3.5µM*

Results for CC(C)(C)C(=O)Cn1ncc(N2CCOCC2)c(Br)c1=O ?
Luc counter: 3%; SMN2 splice up: 7%; FLuc counter: -2%; Rab9 promoter act: 26%; NPC1 prom act: 7%

How did COc1ccc(-c2nnc(NC(=O)C3CCCO3)s2)cc1 (stereo not given) do in these assays?
Luc counter: -7%; SMN2 splice up: 24%; FLuc counter: 12µM*; Rab9 promoter act: 4µM*; NPC1 prom act: 2.5µM*

Results for O=C(Nc1ccc2c(c1)nc1n2CCSC1)c1ccccc1 ?
Luc counter: inconclusive; SMN2 splice up: 11µM*; FLuc counter: 11µM*; Rab9 promoter act: 3.5µM*; NPC1 prom act: inconclusive

How did O=C(NCCCN1CCN(c2ccccc2F)CC1)c1ccc2nc(N3CCCCC3)sc2c1 do in these assays?
SMN2 splice up: 5.6µM*; FLuc counter: inconclusive

Screens as filed in PubChem BioAssay.
